Measured values: PubChem BioAssay AID1347076 (National Center for Advancing Translational Sciences (NCATS), 2019)
The campaign covered roughly 400,000 compounds. About 13,000 (3.2%) were called active. Not shown: some 18% with an inconclusive outcome. Many of the other results were omitted from the sample, so actives are more common in it than they were. A number with no mark means an inactive call. The call rests on the fitted dose curve; in most records, active means well fitted cell-killing curve with a large enough effect; inconclusive means small, poorly fitted or top-dose-only effect, or effect the other way; inactive means flat fitted curve, though single readings scatter.

assay: qHTS assay for MDR1-selective chemotherapeutics: Primary screen using the drug-selected MDR subline cells KB-V1; details: KB-V1 MDR cells viability, CellTiter-Glo, 72 h; series mostly up to 46.1 µM; activity change, negative = cytotoxicity: at the top concentration; further: nearly all actives have a fitted effect of over 60% in size
Procedure, shortened: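 Drug-selected KB-V1 cells, grown in DMEM lacking phenol red with 10% FBS, receive compound titrations; after three days at 37 degrees C, surviving cell ATP is quantified by CellTiter-Glo luminescence and responses normalized and curve-fitted.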
On the % scale 0 is the no-effect control and ±100 the full control effect; potency means the concentration at half of the fitted maximal effect.

| SMILES | activity change, negative = cytotoxicity [%] | Potency |
| --- | --- | --- |
| COc1ccc(NC(=O)C[C@H]2C(=O)N(CCc3ccccc3)C[C@@H]2C)cc1 | -28.9 | – |
| COc1cccc(CNC(=O)c2ccc3c(Cl)c4c(nc3c2)CCCC4)c1 | -11.6 | – |
| O=C(C1CC1)N1CCN=C1SCc1ccc(Cl)cc1 | 0 | – |
| CC(=C/c1ccccc1)/C=N/NC(=O)c1cc(C)oc1C | – | 14.6 µM (active) |
| O=C(C(=O)N1CCN(c2ccccc2)CC1)c1ccc2c(c1)OCO2 | -14.5 | – |
| O=C(CSc1nc2ccccc2o1)N1CCN(c2ccccc2)CC1 | 2.2 | – |
| O=C(NN=Cc1ccc2c(c1)CCC2)c1ccccc1O | -0.911 | – |
| C[C@H]1CN([C@@H](C)CO)C(=O)CCCn2cc(nn2)CO[C@@H]1CN(C)C(=O)Nc1ccccc1 | 12.8 | – |
| Cc1ccc(C)c(NC(=O)CSc2nc3c(oc4ccccc43)c(=O)n2-c2ccccc2)c1 | – | 7.31 µM (active) |
| O=C(CCc1ccccc1)NCc1ccc2c(c1)CCN2C(=O)c1ccccc1 | 17.5 | – |
| CCOC(=O)[C@]12CCCC=C1N(CCC1=CCCCC1)C(=O)[C@H](CC(=O)N1CCOCC1)C2 | -33 | – |
| CCCCNC(=O)CSc1nc2ccc(NC(=O)CSc3nnc(COc4ccccc4C)n3C)cc2s1 | -28.6 | – |
| Cc1nc(C(F)(F)F)ccc1C(=O)N1CCC1(C)C(=O)NS(=O)(=O)c1ccccc1Cl (centres undefined) | 0.0203 | – |
| CCC(=O)Nc1ccc(C(=O)CSc2nnc(CNc3ccc(Cl)cc3)o2)cc1OC | – | 14.6 µM (active) |
| CC(=O)NN=C(C)c1ccc(NC(=O)C2CC2)cc1 | 13.9 | – |
| CC[C@]1(O)C[C@@H]2CN(CCc3c([nH]c4ccccc34)[C@@](C(=O)OC)(c3cc4c(cc3OC)N(C)[C@H]3[C@@](O)(C(=O)OC)[C@H](OC(C)=O)[C@]5(CC)C=CCN6CC[C@]43[C@@H]65)C2)C1 | – | 5.17 µM (active) |
| CCOC(=O)c1ccc2[nH]c3c(c2c1)CCCC3NC=O (centres undefined) | -6.76 | – |
| CCc1ccccc1NC(=O)/C(=C/c1ccccc1)c1ccccc1 | -26.7 | – |
| COC(=O)c1ccc(COc2ccc(/C=N/NC(=O)C(=O)Nc3ccc(OC)cc3)cc2OC)o1 | -3.79 | – |
| CCNC(=O)C1(C)CCN(C(=O)c2ccccc2)C1 (centres undefined) | 1.66 | – |
| CCCNC(=O)C[C@@H]1CC[C@@H]2[C@H](COC[C@H](O)CN2C(=O)c2cc(Cl)cc(Cl)c2)O1 | -2.38 | – |
| CS(=O)(=O)N1CCN(c2ccc(C(=O)NC3C4CC5CC(C4)CC3C5)cc2[N+](=O)[O-])CC1 (centres undefined) | – | 11.6 µM (active) |
| COc1ccccc1NC(=O)COC(=O)COc1ccccc1F | 14.3 | – |
| CCn1c(COc2c(C)cccc2C)nnc1SCc1nc2ccccc2c(=O)[nH]1 | -6.81 | – |
| O=C(Nc1cc(S(=O)(=O)N2CCCCC2)ccc1Cl)C1COc2ccccc2O1 (centres undefined) | – | 14.6 µM (active) |
| COc1ccc(NCc2nnc(SCc3ccccc3)n2-c2ccc(OC)cc2)cc1 | – | 8.2 µM (active) |

| SMILES | activity change, negative = cytotoxicity [%] | Potency |
| --- | --- | --- |
| COc1ccc(OC)c(NC(=O)CSC2=Nc3ccccc3C3=NC(CC(=O)NCCc4ccccc4)C(=O)N23)c1 (centres undefined) | 11 | – |
| Cc1ccc2[nH]c(=O)c(CN(CCCN(C)C)C(=O)Nc3cccc(Cl)c3)cc2c1 | – | 18.4 µM (active) |
| COc1cc(C)cc(CN2CCC(Cc3ccccc3)CC2)c1O | -10.3 | – |
| Cc1ccc(OCC(=O)NNC(=S)NCc2ccccc2)cc1 | 2.82 | – |
| COC(C(=O)Nc1ccc(S(=O)(=O)Nc2ccc(C)c(C)c2)cc1)c1ccccc1 (centres undefined) | – | 20.6 µM (active) |
| COC(=O)CSc1nc2ccccc2c(=O)n1Cc1ccccc1 | 10.7 | – |
| COc1ccc(S(=O)(=O)N2CCC(C(=O)N3CCOCC3)CC2)cc1OC | 3.64 | – |
| CC(NC(=O)c1ccccc1SCC(=O)N1CCCC1)c1ccccc1 (centres undefined) | -20.8 | – |
| COc1ccc(Cl)cc1NC(=O)CN(C)C(=O)c1cn(-c2ccccc2)nc1-c1cccs1 | -11 | – |
| COCCNC(=O)C1CCCN(Cc2ccccc2Cl)CC1 (centres undefined) | 6.18 | – |
| C#CCN(C[C@H]1[C@H](OC(=O)NC2CCCC2)[C@H](OC(=O)NC2CCCC2)C[C@H]2C(=O)N(c3ccccc3)C(=O)[C@@H]12)S(=O)(=O)c1ccc(C)cc1 | 11.7 | – |
| CCN1CCN(c2ccc([N+](=O)[O-])cc2C(=O)c2ccc(Cl)cc2)CC1 | – | 23.1 µM (active) |
| CC12CCC(C(=O)N(c3cccc(Cl)c3)C1=O)C2(C)C (centres undefined) | -8.2 | – |
| COc1ccc(OC)c(NC(=O)C2CCCN2S(=O)(=O)c2ccc3c(c2)CC(C)N3C(C)=O)c1 (centres undefined) | -6.15 | – |
| CCn1cc(C(=O)NCCc2ccccc2)c(=O)c2cc(S(=O)(=O)N3CCCCCC3)ccc21 | 7.64 | – |
| COc1ccccc1/C=C/C(=O)NC1CC2CCC1C2 (centres undefined) | -12.1 | – |
| CC(=O)c1sc(N2C(=O)c3oc4ccccc4c(=O)c3C2c2ccc(C)cc2)nc1C (centres undefined) | 25 | – |
| O=C(c1ccco1)N(Cc1cccs1)c1ccc(O)cc1 | -11.9 | – |
| CC1CCCC(NC(=O)COC(=O)c2ccccc2C(=O)N(C)C2CCCCC2)C1C (centres undefined) | -16.4 | – |
| O=C(NCCCNC(=O)c1ccccc1Cl)c1cnccn1 | 0.177 | – |
| NCCCCC(C(=O)O)N(C(=O)OCc1ccccc1)C(=O)OCc1ccccc1 (centres undefined) | -3.19 | – |
| CC1(C)CN(Cc2cccnc2)C(=O)[C@H]1CC(=O)Nc1ccc(Br)cc1 | -10.6 | – |
| Cc1cccc(S(=O)(=O)N(C)C[C@H]2OCc3cnnn3CCCC(=O)N([C@@H](C)CO)C[C@H]2C)c1 | 6.43 | – |
| COc1ccc(N(CC(=O)NCCc2ccc(Cl)cc2)S(=O)(=O)c2c(C)nn(C)c2C)cc1 | -2.24 | – |
| COc1ccc(CC(=O)NC(C)c2ccc(Cl)c(Cl)c2)cc1S(=O)(=O)N1CCOCC1 (centres undefined) | – | 23.1 µM (active) |
| COC(=O)C[C@H]1C[C@@H]2c3cc(NC(=O)Nc4ccccc4)ccc3O[C@@H]2[C@@H](CO)O1 | 12.4 | – |

| SMILES | activity change, negative = cytotoxicity [%] | Potency |
| --- | --- | --- |
| O=C(CCc1ccc(S(=O)(=O)N2CCOCC2)cc1)Nc1ccc2ccccc2c1 | – | 16.4 µM (active) |
| CC(NC(=S)NNS(=O)(=O)c1ccc(C(C)(C)C)cc1)c1ccccc1 (centres undefined) | -6.37 | – |
| COc1ccc(-c2noc(CSc3nc4ccc(C)cc4[nH]3)n2)cc1 | -28.5 | – |
| O=C(Nc1nnc(-c2ccc(Cl)cc2)o1)c1ccccc1Br | – | 6.51 µM (active) |
| CCOc1ccc(S(=O)(=O)N2CCCC(C(=O)N3CCC(C(N)=O)CC3)C2)cc1Cl (centres undefined) | -2.55 | – |
| CC(C)Oc1cc(F)ccc1-c1cc(C(=O)Nc2cccc(Cl)c2)[nH]n1 | 0 | – |
| Cc1ccc(/C=N/NC(=O)COc2ccccc2-c2ccccc2)cc1 | – | 1.03 µM (active) |
| Cc1ccc(S(=O)(=O)c2cn(Cc3ccccc3)c3cc(N4CCCC4)c(F)cc3c2=O)c(C)c1 | -14.3 | – |
| Cc1nc2ccccc2c(=O)n1NC(=O)c1ccccc1 | 19.9 | – |
| COc1ccc(C(O)c2nc(-c3ccc(OC)nc3)cs2)cc1 (centres undefined) | -18.5 | – |
| CN(C)C(CNC(=O)c1cccc(S(=O)(=O)N2CCc3ccccc3C2)c1)c1ccccc1 (centres undefined) | 5.99 | – |
| CCCS(=O)(=O)c1c(Nc2ccccc2C)sc(C(=O)c2ccccc2)c1N | -18.5 | – |
| COC(=O)c1ccc(NC(=O)c2cc(Cl)ccc2OC)cc1 | 19.9 | – |
| COc1cc(/C=C2\Oc3ccc(C#Cc4ccc(O)cc4)cc3C2=O)cc(OC)c1 | – | 7.31 µM (active) |
| CN(C)c1nc(-c2cccnc2)nc(-c2ccc(Cl)cc2)c1C#N | -19.1 | – |
| CCCn1nc(NS(=O)(=O)c2ccccc2)c2cc3cc(C)ccc3nc21 | – | 14.6 µM (active) |
| CS(=O)(=O)N(CC(=O)NCc1ccco1)c1ccc2c(c1)OCO2 | -9.81 | – |
| CC(=O)Nc1ccc2nc(NC(=O)CS(=O)(=O)c3ccc(F)cc3)sc2c1 | -2.91 | – |
| CC1(C)NC(=O)N(CC(=O)Nc2ccc(-c3ccccc3)cc2)C1=O | 6.88 | – |
| O=C(CCn1ccc2cc(S(=O)(=O)N3CCCC3)ccc21)NCc1cccc(Cl)c1 | 0.918 | – |
| O=C(NC(C(=O)NCCN1CCOCC1)C12CC3CC(CC(C3)C1)C2)C1CCCCC1 (centres undefined) | – | 14.6 µM (active) |
| COc1ccc(C2=Nc3ccccc3NC(=O)C2N(C(=O)c2cc3ccccc3[nH]2)c2ccccc2)cc1 (centres undefined) | 11 | – |
| O=C(N/N=C\c1ccc(Br)cc1)c1ccc(Cn2cccn2)o1 | – | 11.6 µM (active) |
| O=C(NCCCN1CCOCC1)C1CCCN(S(=O)(=O)N2CCCCC2)C1 (centres undefined) | 1.22 | – |
| COc1ccc(NC(=O)CN(C)C(=O)c2cc(C)oc2C)cc1 | 4.74 | – |
| C=CCn1c2c(c3ccccc31)CCC2 | 0.716 | – |

| SMILES | activity change, negative = cytotoxicity [%] | Potency |
| --- | --- | --- |
| COC(=O)[C@]12CCCCC=C1N(Cc1ccco1)C(=O)[C@H](CC(=O)NCCCCc1ccccc1)C2 | 16.2 | – |
| Oc1cc2c(cc1O)CN(C(=S)NCCc1ccc(Cl)cc1)CCC2 | – | 14.6 µM (active) |
| COC(=O)c1c(NC(=O)CSc2nncs2)sc2c1CCCCC2 | – | 23.1 µM (active) |
| Cc1nn(-c2ccccc2)c(-n2cccc2)c1C(=O)O | 0.327 | – |
| CCOc1ccc(S(=O)(=O)N(CC(=O)O)c2ccccc2)cc1 | 10.4 | – |
| COc1ccc(COC[C@H](CC(C)C)N2CCN(C(=O)c3cccc(C(F)(F)F)c3)CCC2=O)cc1 | -8.45 | – |
| Cc1cccc(CN2CCN(C3CN(Cc4cn(Cc5ccccc5F)nn4)S(=O)(=O)C3)CC2)c1 (centres undefined) | -1.94 | – |
| COCCNc1ncnc2c1ncn2[C@H]1CN(CCN2CCOCC2)C[C@@H](CO)O1 | 3.73 | – |
| COC(=O)c1c(NC(=O)CN2C(=O)NC(CCc3ccccc3)C2=O)sc2c1CCCCC2 (centres undefined) | 0.551 | – |
| COc1ccccc1NC(=O)C1=C(C)Nc2nc3ccccc3n2C1c1cccs1 (centres undefined) | – | 5.8 µM (active) |
| C=CCn1nc(C(=O)OCC)cc1-c1sc(NC(=O)c2ccccc2)nc1C | -21.4 | – |
| CN(C)c1ccc(C(CNS(=O)(=O)c2cc(F)ccc2F)N2CCOCC2)cc1 (centres undefined) | 4.28 | – |
| O=C1NC(=Nc2ccc(Cl)cc2)SC1Cc1cccc(Cl)c1Cl (centres undefined) | -12.8 | – |
| C=CCn1c(=O)c(C(=O)NCc2ccc3c(c2)OCO3)c(O)c2ccccc21 | -9.99 | – |
| Cc1cc(C)cc(OCC(=O)NC(C)c2ccccc2)c1 (centres undefined) | -3.72 | – |
| CCOc1ccc(C(=O)Nc2ccc3nc4c(c(Nc5ccccc5OC)c3c2)CCCC4)cc1 | 0 | – |
| CCOC(=O)[C@]12CCC=C1N(Cc1ccco1)C(=O)[C@H](CC(=O)N1CCSCC1)C2 | -25.8 | – |
| CCN(CC(=O)Nc1ccc2c(c1)OCCO2)Cc1cc(=O)oc2cc(C)c(C)cc12 | – | 5.17 µM (active) |
| Cc1ccc(C(=O)NNC(=O)OC(C)(C)C)c(Cl)c1 | 15.5 | – |
| Cc1ccc(NC(=O)Cn2cccc2C2=NC(c3ccccc3)CO2)c(C)c1 (centres undefined) | – | 16.4 µM (active) |
| NC(=O)Cc1nc2scc(-c3ccc(Cl)cc3)c2c(=O)[nH]1 | 34.2 | – |
| COCCNC(=O)C1(C)CCCN(Cc2cccc(F)c2)C1 (centres undefined) | 5.35 | – |
| O=[N+]([O-])c1ccc(NCCCN2CCOCC2)c(Cl)c1 | -4.73 | – |
| O=C(NCCCN1CCOCC1)c1ccc(N2CCCC2)c([N+](=O)[O-])c1 | -11.8 | – |
| CCc1nc2c(OCCOc3ccccc3)cccn2c1N(C=O)Cc1ccc(OC)cc1 | -23 | – |
| Cn1c(=O)n(CCc2ccccc2)c(=O)c2c1nc1n2CCCN1c1ccccc1 | 8.2 | – |
